Eight compounds from PubChem BioAssay (Tox21) can be followed below.

Assay [1] in a line: Nuclear factor erythroid 2-related factor 2/antioxidant responsive element (Nrf2/ARE) small molecule agonists: qHTS cell viability counter screen in human keratinocytes (AID 1919968; active means well fitted curve in the direction sought with a large enough effect in the repeat runs; an effect the other way counts as inactive or inconclusive; further: nearly all actives have a fitted effect of over 55% in size). The method in brief: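 Cytotoxicity was multiplexed with the Nrf2/ARE luciferase assay in the same wells. Stably transfected HaCaT keratinocytes were treated with test compounds for 23 h at 37 C. Cell viability was then measured by CellTiter-Fluor fluorescence.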
(In general: In qHTS, concentration-response curves come from the screen itself.)

Assay [2] can be described thus: Nuclear factor erythroid 2-related factor 2/antioxidant responsive element (Nrf2/ARE) small molecule agonists: luciferase reporter gene qHTS assay in human keratinocytes (AID 1919969). Further: nearly all actives have a fitted effect of over 35% in size.
The target in assay [3] is Gonadotropin-releasing hormone receptor (Homo sapiens) (UniProt P30968). The assay can be described thus: Human gonadotropin-releasing hormone receptor (GnRHR) small molecule agonists, calcium flux assay in GnRHR-HEK293 cells (AID 1920063). Further: nearly all actives have a fitted effect of over 35% in size. The essentials: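 Agonist activity was measured as intracellular calcium flux in HEK293 cells engineered to stably express human GnRHR. After dye loading for 1 hour at 37 C, compounds in DMSO were added and fluorescence was followed for 3 minutes.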
Gonadotropin-releasing hormone receptor (Homo sapiens), sequence (P30968 whole entry, looked up): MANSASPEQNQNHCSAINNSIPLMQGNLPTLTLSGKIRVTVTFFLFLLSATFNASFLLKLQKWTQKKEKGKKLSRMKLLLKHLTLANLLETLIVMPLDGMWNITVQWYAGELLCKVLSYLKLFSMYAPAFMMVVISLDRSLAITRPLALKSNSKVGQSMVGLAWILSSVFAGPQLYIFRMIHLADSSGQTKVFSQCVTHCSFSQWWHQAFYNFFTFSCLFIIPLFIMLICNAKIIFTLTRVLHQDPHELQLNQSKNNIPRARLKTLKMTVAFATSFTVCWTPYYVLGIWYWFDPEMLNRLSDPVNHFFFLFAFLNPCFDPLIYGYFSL
For orientation: Calcium flux is commonly read through the fluorescence of an indicator in the cells.

Assay [4] has as its target KiSS-1 receptor (Homo sapiens) (UniProt Q969F8). The experiment in a line: Human kisspeptin (KISS1R) small molecule agonists, calcium flux assay in KISS1R-HEK293 cells (AID 1920064; active means well fitted curve in the direction sought with a large enough effect in the repeat runs; an effect the other way counts as inactive or inconclusive). The essentials:
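Agonist activity is monitored as intracellular calcium rise in engineered HEK293 cells carrying human KISS1R. Cells are dye-loaded for 1 h at 37 C before compound addition, and fluorescence is recorded for 3 min.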

Assay [5] in a line: p53 small molecule agonists, cell-based qHTS assay with rat liver microsomes (AID 1963578). Further: potency means the concentration at half of the fitted maximal effect. The essentials:
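Cells carrying a p53 response element–beta-lactamase reporter were plated and rested 5 h, then dosed with compound in DMSO plus rat liver microsomes and NADPH, each at 0.5 mg/mL final. After 16 h at 37 C, LiveBLAzer substrate was added for 2 h.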

A short description of assay [6]: p53 small molecule agonists, cell-based qHTS assay with rat liver microsomes: qHTS cell viability counter screen (AID 1963580). Further: nearly all actives have a fitted effect of over 45% in size. The method in brief: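 Counter screen for cytotoxicity under metabolic activation: rat liver microsomes and NADPH, 0.5 mg/mL final each, added with compounds to p53RE-bla HCT-116 cells; 16 h at 37 C, then ATP luminescence read.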
Assay [7] in a line: p53 small molecule agonists, cell-based qHTS assay (AID 1963582; active means well fitted activation curve with a large enough effect in the signal ratio in the repeat runs, not every such curve was filed as active; the % refers to the signal ratio). The method in brief:
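Cells carrying a p53-responsive bla reporter are treated with test compounds for 16 h at 37 C; beta-lactamase activity is then detected with LiveBLAzer B/G FRET substrate after 2 h at room temperature.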

The target in assay [8] is 5-hydroxytryptamine receptor 2A (Homo sapiens) (UniProt P28223). The experiment in a line: 5-hydroxytryptamine receptor 2A (HTR2A) small molecule antagonists, cell-based qHTS assay (AID 1963586). Further: nearly all actives have a fitted effect of over 45% in size. Further: potency means the concentration at half of the fitted maximal effect. The method in brief:
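CHO cells stably expressing human HTR2A were plated for 18 h at 37 C, then loaded with calcium dye for 1 h. Compounds were preincubated 5 min at room temperature before DOI (4 nM solution) was added. Kinetic fluorescence was read for 3 min.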

Assay [9] shares this target. The experiment in a line: 5-hydroxytryptamine receptor 2A (HTR2A) small molecule agonists, cell-based qHTS assay (AID 1963587). Further: nearly all actives have a fitted effect of over 30% in size. Further: potency means the concentration at half of the fitted maximal effect. The method in brief:
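HTR2A-CHO cells, plated 18 h at 37 C/5% CO2, dye-loaded 1 h at 37 C; compounds in DMSO added by pin tool (agonist mode). Intracellular calcium flux read as kinetic fluorescence on FDSS over 2 min at 1 s intervals.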

The target in assay [10] is Muscarinic acetylcholine receptor M1 (Homo sapiens) (UniProt P11229). The assay can be described thus: Cholinergic receptor muscarinic 1 (CHRM1) small molecule antagonists, cell-based qHTS assay (AID 1963588). Further: nearly all actives have a fitted effect of over 40% in size. The method in brief:
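Compounds were tested at 15 concentrations in three independent runs. Dye-loaded CHRM1-CHO cells were exposed 5 min at room temperature before stimulation by acetylcholine added at 50nM. Intracellular calcium was read kinetically on FDSS for 3 min.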

Assay [11] shares this target. The experiment in a line: Cholinergic receptor muscarinic 1 (CHRM1) small molecule agonists, cell-based qHTS assay (AID 1963589). Further: nearly all actives have a fitted effect of over 35% in size. The method in brief:
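Cells were plated and incubated 18 h at 37 C/5% CO2, loaded with calcium dye for 1 h at 37 C, then treated with compounds in DMSO. Fluorescence was recorded kinetically at 1 sec intervals.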

The nature of assay [12]: cAMP Responsive Elements (CRE) small molecule agonists, cell-based qHTS assay (AID 1963590). The method in brief: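 Cells carrying a CRE-driven beta-lactamase reporter (HEK 293T) are seeded, incubated overnight (18 h), and treated with test compounds for 3 h at 37 C; reporter activity is then detected with a FRET substrate after 2 h at room temperature.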
Assay [13] in a line: cAMP Responsive Elements (CRE) small molecule antagonists, cell-based qHTS assay (AID 1963591; active means well fitted inhibition curve with a large enough effect in the signal ratio in the repeat runs, not every such curve was filed as active; the % refers to the signal ratio). The essentials:
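Cells (CRE-bla HEK 293T, DMEM with 10% dialyzed FBS and 25 mM HEPES) are seeded and incubated 18 h. Compounds are added with NKH477 agonist at 0.25 uM final for 3 h, then FRET substrate for 2 h.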

Assay [14] addresses Beta-2 adrenergic receptor (Homo sapiens) (UniProt P07550). The assay can be described thus: Adrenergic beta2 receptor (ADRB2) small molecule antagonists, cell-based qHTS assay (AID 1963592). Further: series mostly up to about 92 µM; nearly all actives have a fitted effect of over 50% in size. The method in brief:
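Assay format: CHO-ADRB2 cells, 18-20hr seeding at 37C/5% CO2, then compound plus 1nM isoproterenol agonist mix for 0.5hr RT. Homogeneous time-resolved fluorescence cAMP detection after 1hr, expressed as 665/615 nm ratio.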

Assay [15] has the same target. The assay can be described thus: Adrenergic beta2 receptor (ADRB2) small molecule agonists, cell-based qHTS assay (AID 1963593).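 Further: CHO cells stably overexpressing human ADRB2.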 The method in brief: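 CHO cells stably over-expressing ADRB2 were plated overnight at 37C, then dosed with compounds plus a stimulation mix containing 100uM IBMX and 25uM Ro-20-1724 for 0.5hr at room temperature. cAMP was measured by HTRF competition, 1hr.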

Assay [16] has as its target D(2) dopamine receptor (Homo sapiens) (UniProt P14416). The experiment in a line: Dopamine D2 receptor (DRD2) small molecule agonists, cell-based qHTS assay (AID 1963594). Further: nearly all actives have a fitted effect of over 35% in size. Further: potency means the concentration at half of the fitted maximal effect. The method in brief:
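HEK293 cells stably expressing DRD2 were cultured 24 h at 37 C, then given Ro20-1724 (0.1 mM final) and compounds for 10 min at room temperature. NKH477 (200nM) was then added for 30 min. cAMP was read by HTRF.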

For assay [17] the target is unchanged. The experiment in a line: Dopamine D2 receptor (DRD2) small molecule antagonists, cell-based qHTS assay (AID 1963595; active means well fitted inhibition curve with a large enough effect in the signal ratio in the repeat runs, with a control signal flat; the % refers to the signal ratio). The essentials: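 Cells were plated and grown for 24 h at 37 °C. Ro20-1724 (0.1 mM final) went in first, then compound for 10 min. NKH477 (200 nM) with quinpirole (12 nM) followed for 30 min at RT, then HTRF detection reagents for 1 h.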
Assay [18] in a line: p53 small molecule agonists, cell-based qHTS assay: qHTS cell viability counter screen (AID 1963581). Further: nearly all actives have a fitted effect of over 45% in size. The essentials: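 Viability was counter-screened in parallel with the p53 agonist reporter by measuring intracellular ATP luminescence in the same HCT-116 p53RE-bla wells after 16 h compound treatment at 37 C.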
Assay [19] is described as follows: p53 small molecule agonists, cell-based qHTS assay with human liver microsomes: qHTS cell viability counter screen (AID 1963579). Further: nearly all actives have a fitted effect of over 45% in size. The method in brief: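 Cytotoxicity counter screen: p53RE-bla, 4,000 cells/well; 5 h settle, 37 C/5% CO2; cpd + HLM 0.5 mg/mL + NADPH 0.5 mg/mL (final); 16 h, 37 C; CellTiter-Glo, 30 min RT, luminescence.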

A number with no mark means an inactive call. Results filed as inconclusive are left out. The source made the active and inactive calls. Unless noted, the call rests on the fitted dose curve.
On the % scale 0 is the no-effect control and ±100 the full control effect.

KiSS-1 receptor (Homo sapiens), sequence (Q969F8 whole entry, looked up): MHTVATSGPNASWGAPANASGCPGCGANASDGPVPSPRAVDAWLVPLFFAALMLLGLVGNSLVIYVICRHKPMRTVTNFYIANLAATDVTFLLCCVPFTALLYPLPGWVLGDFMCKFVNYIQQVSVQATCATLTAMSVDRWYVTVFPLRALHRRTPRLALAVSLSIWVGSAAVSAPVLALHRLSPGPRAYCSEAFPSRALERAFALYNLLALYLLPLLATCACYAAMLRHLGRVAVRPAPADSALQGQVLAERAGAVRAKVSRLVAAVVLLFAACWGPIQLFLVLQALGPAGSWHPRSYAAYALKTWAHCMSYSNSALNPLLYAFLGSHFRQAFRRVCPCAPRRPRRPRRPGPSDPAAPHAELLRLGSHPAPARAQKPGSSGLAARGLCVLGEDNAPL
Beta-2 adrenergic receptor (Homo sapiens), sequence (P07550 whole entry, looked up): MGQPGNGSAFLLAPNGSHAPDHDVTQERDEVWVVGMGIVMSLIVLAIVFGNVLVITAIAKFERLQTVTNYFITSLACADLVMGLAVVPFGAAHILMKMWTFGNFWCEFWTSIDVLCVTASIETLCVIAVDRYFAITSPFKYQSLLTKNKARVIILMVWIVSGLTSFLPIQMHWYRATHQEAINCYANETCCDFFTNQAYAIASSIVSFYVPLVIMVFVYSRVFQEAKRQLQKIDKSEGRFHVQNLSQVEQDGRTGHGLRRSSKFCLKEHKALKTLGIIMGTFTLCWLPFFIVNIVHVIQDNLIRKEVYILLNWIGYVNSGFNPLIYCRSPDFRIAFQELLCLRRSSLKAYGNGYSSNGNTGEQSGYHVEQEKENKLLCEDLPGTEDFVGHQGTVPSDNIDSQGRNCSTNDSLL
Muscarinic acetylcholine receptor M1 (Homo sapiens), sequence (P11229 whole entry, looked up): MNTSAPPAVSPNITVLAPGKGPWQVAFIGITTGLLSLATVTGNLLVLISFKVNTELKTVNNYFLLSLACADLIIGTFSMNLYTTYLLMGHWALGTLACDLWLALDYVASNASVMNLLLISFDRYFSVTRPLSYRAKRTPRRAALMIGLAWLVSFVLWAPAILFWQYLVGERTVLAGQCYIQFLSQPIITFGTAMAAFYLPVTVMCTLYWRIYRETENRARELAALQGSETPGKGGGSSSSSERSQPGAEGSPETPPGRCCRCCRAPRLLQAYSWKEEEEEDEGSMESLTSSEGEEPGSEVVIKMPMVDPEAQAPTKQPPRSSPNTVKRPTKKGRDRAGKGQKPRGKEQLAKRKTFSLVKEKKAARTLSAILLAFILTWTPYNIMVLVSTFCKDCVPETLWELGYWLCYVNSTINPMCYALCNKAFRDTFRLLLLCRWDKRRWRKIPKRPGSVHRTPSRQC
D(2) dopamine receptor (Homo sapiens), sequence (P14416 whole entry, looked up): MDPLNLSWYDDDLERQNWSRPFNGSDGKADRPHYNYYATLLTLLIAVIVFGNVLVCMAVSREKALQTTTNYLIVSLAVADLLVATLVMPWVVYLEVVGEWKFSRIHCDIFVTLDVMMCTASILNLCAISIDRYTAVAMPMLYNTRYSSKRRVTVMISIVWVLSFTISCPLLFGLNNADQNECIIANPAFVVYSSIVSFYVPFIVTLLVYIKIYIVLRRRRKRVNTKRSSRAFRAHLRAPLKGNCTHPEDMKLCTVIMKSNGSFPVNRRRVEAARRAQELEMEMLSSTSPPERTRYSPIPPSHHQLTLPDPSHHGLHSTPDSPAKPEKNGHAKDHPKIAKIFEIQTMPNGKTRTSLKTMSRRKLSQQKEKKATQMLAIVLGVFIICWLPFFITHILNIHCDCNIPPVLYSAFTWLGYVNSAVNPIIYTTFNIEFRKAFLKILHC
5-hydroxytryptamine receptor 2A (Homo sapiens), sequence (P28223 whole entry, looked up): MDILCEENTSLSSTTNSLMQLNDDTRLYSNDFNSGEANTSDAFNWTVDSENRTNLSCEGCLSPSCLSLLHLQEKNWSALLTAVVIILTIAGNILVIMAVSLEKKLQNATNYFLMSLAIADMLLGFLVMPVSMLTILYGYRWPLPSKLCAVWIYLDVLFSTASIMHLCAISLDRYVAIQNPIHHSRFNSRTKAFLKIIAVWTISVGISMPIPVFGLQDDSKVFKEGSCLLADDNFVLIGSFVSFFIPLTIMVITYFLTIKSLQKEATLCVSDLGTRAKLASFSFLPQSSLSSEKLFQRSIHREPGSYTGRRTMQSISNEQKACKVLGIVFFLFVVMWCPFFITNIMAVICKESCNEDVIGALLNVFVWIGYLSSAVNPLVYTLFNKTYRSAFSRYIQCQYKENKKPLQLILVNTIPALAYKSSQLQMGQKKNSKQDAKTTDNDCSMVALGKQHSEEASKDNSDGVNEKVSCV

`CC(=O)NCCCCCC(=O)O`: the Potency entry in assay [1], in assay [2], in [3], in [5], in assay [6] and in assay [7] was “inactive” in each case. Further, the Potency entry in assay [8], in assay [9], in assay [10], in assay [11], in assay [12] and in assay [13] was “inactive” throughout. In addition, the Potency entry in [14], in [15], in assay [16] and in assay [17] was “inactive” in each case. In addition, the outcome in assay [4] was inactive.

For `OCCN(CCO)CCN(CCO)CCO`, the Potency entry in [1], in assay [2], in assay [3], in assay [5], in [18] and in assay [7] was “inactive” each time. The Potency entry in [8], in assay [9], in [10], in [11], in [12] and in assay [13] was “inactive” in each case. In addition, the Potency entry in assay [16] and in [17] was “inactive” throughout. Further, the outcome in [4] was inactive.

For the compound `CCOC(=O)c1c(N)sc2c1CCN(Cc1ccccc1)C2`, the Potency result in assay [1], in assay [2], in [3], in [6], in [7] and in assay [8] was “inactive” each time. In addition, the Potency entry in assay [10], in [11], in assay [12], in assay [14], in [15] and in [16] was “inactive” throughout. In addition, the Potency result in [17] is “inactive”. Besides, the result in [4] was inactive. The Potency in assay [5] is 15.8 µM (active).

Turning to `CNCc1ccccc1`, the Potency result in assay [1], in assay [2], in [3], in [5], in [19] and in [18] was “inactive” in each case. For the same compound, the Potency entry in assay [8], in assay [9], in [10], in assay [11], in assay [13] and in assay [14] was “inactive” throughout. Moreover, the Potency entry in [16] and in [17] was “inactive” each time. Besides, the result in assay [4] was inactive.

In the case of `CCCCCCC(O)CCOC(C)=O` (centres undefined), the Potency result in assay [1], in [2], in assay [3], in [5], in assay [19] and in [18] was “inactive” throughout. In addition, the Potency result in assay [7], in [8], in assay [9], in [10], in [12] and in assay [13] was “inactive” throughout. Moreover, the Potency result in [14], in assay [16] and in [17] was “inactive” in each case. The outcome in assay [4] was inactive.

Consider `Oc1cn2c(n1)Nc1ccc(Cl)c(Cl)c1C2`, for which the activity change, negative = cytotoxicity was -5.95% [at 19 µM] in assay [1], -1.56% [at 13.5 µM] in assay [19], -5.66% [at 13.5 µM] in assay [6] and -7.7% [at 13.5 µM] in assay [18]. Also, in [2], the activity, positive = activation was -4.99% [at 19 µM]. Also, the activity change in assay [3] was -1.21% [at 11.8 µM, active compounds read high]. Also, the activation was 1.57% [at 15.8 µM] in [4]; 2.32% [at 13.5 µM] in assay [7]; 4.55% [at 15.9 µM] in [9]; -0.629% [at 15.8 µM] in assay [11]; 1.31% [at 19 µM] in assay [16]. For the same compound, the activity, negative = inhibition was 4.4% [at 12.7 µM] in assay [8] and -10.4% [at 12.6 µM] in assay [10]. Further, the activity change, negative = inhibition is 8.99% [at 19 µM] in [14] and -3.31% [at 18.9 µM] in assay [17]. The Potency entry in assay [15] was “inactive”.

For the compound `CC[C@@H](N)CO`, the Potency result in assay [1], in [2], in assay [3], in assay [5], in [6] and in [18] was “inactive” in each case. Also, the Potency entry in [9], in assay [10], in [11], in assay [12], in assay [13] and in assay [14] was “inactive” each time. In addition, the Potency result in assay [17] was “inactive”. In assay [4], the result was inactive.

As to `C=CCN1CCc2nc(N)sc2CC1`, the Potency result in [1], in assay [2], in assay [3], in [5], in [6] and in [7] was “inactive” in each case. The Potency entry in assay [10], in assay [12], in assay [13], in assay [14], in [15] and in assay [17] was “inactive” each time. In assay [4], the result was inactive. The Potency in assay [8] was 4.1 µM (active); in assay [9], 6.01 µM (active); in assay [16], 0.119 µM (active).
